Hits are enriched below; roughly 3.5% of the tested compounds scored in any of these assays.
mHTT-CaM PPI inh – inhibitors of human mutant huntingtin-calmodulin interaction; AlphaScreen His-mHTT/GST-CaM binding, luminescence; inhibition, % at 15 µM; actives 3.6% (n = 190,000); AID 1671202;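 note: 0% = both proteins with DMSO and 100% = one protein alone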
Pf apPOL block – Pf-apPOL DNA polymerase inhibition; Recombinant Pf-apPOL, molecular beacon fluorescence, 1.5 h; inhibition, % at 10 µM; actives 0.25% (n = 210,000); AID 1794808
* marks the source's active call; other numbers are inactive results; i = inactive; . = no result shown; + = active, no number. Cut-off read from the data, not from the text of the source: active = inhibition above about 50%; inactive = the rest.

SMILES	mHTT-CaM PPI inh	Pf apPOL block
CCCN1CCCc2cc(CCNC(=O)COCC)ccc21	58.7*	-4.6
CC(=O)n1c2c(c3ccccc31)OC(N)=C(C#N)C2c1ccc(C(C)C)cc1 (stereo not given)	50.0*	4.0
Cc1ccnc(SCC(=O)N2CCc3ccccc3C2)n1	-5.0	-43.0
CC(=O)N(C)CC(=O)N1N=C(c2ccc(F)cc2)CC1c1ccccc1 (stereo not given)	21.0	6.8
Clc1ccc(-c2cc3n(c2)CCn2cccc2-3)cc1Cl	100.0*	-6.9
O=C(Nc1ccccc1)c1cnc(-c2ccc(F)cc2)nc1-c1ccncc1	5.7	43.9
O=C(NCc1ccc(Cl)cc1)C1CCN(c2cncnc2N2CCCC2)CC1	70.1*	-4.4
O=C1CCC[C@@H]2C[C@@]3(C[C@@H]4CCN1[C@H]24)Nc1cc(Cl)c(Cl)cc1NC3=NCc1ccccc1	98.3*	-5.2
COc1ccc(NC(=O)N2CCCC2c2cc(C(C)C)no2)c(OC)c1 (stereo not given)	-5.6	3.7
O=C(NCc1cccc(C(F)(F)F)c1)C1CCCN(c2cn[nH]c(=O)c2)C1 (stereo not given)	-6.3	-6.4
COc1cccc(C2CC(c3cccc(Cl)c3)n3ncnc3N2)c1 (stereo not given)	4.6	0.6
Cc1ccc(S(=O)(=O)Nc2ccc(Cl)cc2)cc1[N+](=O)[O-]	8.7	-0.6
Cc1cccc(NC(=O)N2CCc3[nH]cnc3C2c2ccncc2)c1 (stereo not given)	-5.7	-1.0
CS(=O)(=O)N(CC(=O)Nc1ccc(F)c(Cl)c1)c1ccccc1F	2.3	-6.3
COc1cc(OC)c2c(-c3ccccc3)cc(=O)oc2c1C(CCN1CCCC(C)C1)c1ccc2c(c1)OCO2 (stereo not given)	100.2*	-12.0
CCOc1ccccc1NC(=O)C1(C)Oc2cccnc2N(C)C1=O (stereo not given)	-4.8	-1.3
Cc1cccc(C(=O)Nc2c(C)nc3sccn3c2=O)c1	-3.7	4.5
CCCc1c(C)nc2c(C(=O)NCc3ccccc3)c[nH]n2c1=O	21.0	-8.8
Cc1ccc2c(c1)/C(=c1\sc3nc4ccccc4n3c1=O)C(=O)N2	0.0	54.9*
O=C(c1ccc2c(c1)C1C=CCC1C(c1ccc(Cl)cc1)N2)N1CCOCC1 (stereo not given)	82.8*	-0.8
Cc1cc(C)cc(NC(=O)CSc2nnc(COc3ccc(Cl)cc3Cl)o2)c1	-4.8	-13.3
C[C@@H]1CC=C[C@H]2[C@H]1C(=O)N(Cc1ccccc1)[C@H]2c1ccc(C(F)(F)F)cc1	91.0*	-2.2
Cc1ccc(-c2ncc(C(=O)N3CCCCCC3)c(-c3ccncc3)n2)cc1	55.5*	-5.4
Nc1ccc2oc(-c3ccccc3Cl)cc(=O)c2c1O	14.8	-2.3
c1cc(-c2n[nH]c(C3CCCN(Cc4ccc5cc[nH]c5c4)C3)n2)ccn1 (stereo not given)	53.0*	2.9
SMILES	mHTT-CaM PPI inh	Pf apPOL block
CCC(=O)Nc1c2c(nn1-c1ccccc1C)CSC2	2.0	4.1
O=C(Nc1c2c(nn1-c1ccccc1)CSC2)c1cccs1	32.0	7.3
COc1ccc(C2CC(c3ccc(-c4ccccc4)cc3)Nc3nnnn32)cc1 (stereo not given)	64.0*	-7.2
COc1ccc(C2=NN(C(=O)c3ccccc3Cl)C(c3cccc([N+](=O)[O-])c3)C2)cc1 (stereo not given)	31.0	13.7
CCC(NC(=O)c1ccccc1NC(=O)c1ccccc1)C(=O)N1CCOCC1 (stereo not given)	1.1	-17.2
O=C1C(=O)N(CCN2CCCCC2)c2ccccc21	2.6	8.1
CCCNC(=O)c1cc(C)nc2ccc(Cl)cc12	2.3	-2.9
c1ccc(C2=NCCn3cccc32)cc1	-4.3	-6.2
COc1ccc(C(=O)Nc2cc(OC)cc3cccnc23)cc1	-9.3	3.7
Cc1ccccc1N1CCN(Cc2cc3c(cc2[N+](=O)[O-])OCO3)CC1	18.6	3.0
CS(=O)(=O)c1ccc(Cc2nnc(NC(=O)CSc3ccc(Cl)cc3)o2)cc1	56.5*	-25.0
Cc1noc(-c2ccccc2Cl)c1C(=O)NCCc1ccc(F)cc1	55.2*	-1.4
COc1ccc(C2C(C(=O)Nc3ccc(F)c(Cl)c3)CC(=O)N2c2ccc(OC)cc2)cc1 (stereo not given)	100.0*	-4.7
CCCN1C(=O)/C(=C\c2nc3ccccc3c(=O)[nH]2)c2ccccc21	37.0	1.8
CN(C)CC(O)COCC12CC3CC(CC(C3)C1)C2 (stereo not given)	2.7	-7.5
CCCC(=O)NC(c1ccc(C(C)C)cc1)c1cc([N+](=O)[O-])c2cccnc2c1O (stereo not given)	51.4*	-1.9
Cn1ccc2c(-c3cncc4ccccc34)cc3c(c21)C1CCC3O1 (stereo not given)	100.1*	-3.0
O=C(CCC1CCCN(C(=O)Nc2ccccc2)C1)NCc1ccccc1 (stereo not given)	10.2	-3.4
COc1cccc(N2CCN(C(C)C(=O)N3CCOCC3)CC2)c1 (stereo not given)	0.2	-5.2
COc1ccc(C(=O)O/N=C2\C=C(C(C)C)C(=O)C=C2C)cc1Br	+	2.7
CCc1ccc(C(=O)Nc2nnc3ccccn23)cc1	58.3*	-10.6
CC(C)CC(=O)Nc1nnc2ccccn12	10.2	-5.9
CN(C)CCNC(=O)C12CC3CC(C1)CC(c1ccccc1)(C3)C2	14.0	-2.2
COc1ccccc1NC(=O)c1ccc2c(c1)-c1ccccc1C2=O	2.0	0.0
Cc1cccc(CNC(=O)C2CCN(c3cn[nH]c(=O)c3)CC2)c1	-4.2	-10.0
SMILES	mHTT-CaM PPI inh	Pf apPOL block
Cc1c(Cl)cccc1S(=O)(=O)NCC(C)(O)c1ccc2c(c1)OCO2 (stereo not given)	-16.5	-9.9
Cn1cccc1/C=C1\CCC/C(=C\c2cccn2C)C1=O	79.0*	-2.6
CC1=C(C(N)=O)C(c2ccccn2)n2ncnc2N1 (stereo not given)	-6.0	-0.6
c1ccc(N2CCN(c3ccccc3)C2c2cccnc2)cc1	58.0*	-3.3
O=C(Nc1ccccc1NC(=O)c1ccccc1)c1ccccc1	-5.2	-18.7
COc1ccc(C)cc1S(=O)(=O)N1CCN(Cc2ccc3c(c2)OCO3)CC1	-1.5	-1.7
CS(=O)(=NC(=O)Nc1ccccc1)c1cccs1 (stereo not given)	.	-2.6
CCOc1ccc(C(=O)N2CCC(n3cnc4ccc(C)cc43)CC2)cc1	77.1*	-2.6
CC(C)CC(=O)N1CCc2c(c(C(=O)NCc3ccc(Cl)cc3)nn2C)C1	65.6*	3.0
COCCNC(=O)Cn1nc(-c2ccc(Cl)cc2)c2ccccc2c1=O	1.0	76.3*
CCN(CC)c1ccc(-c2nocc2C#N)cc1	-8.9	-11.0
